In PubChem BioAssay (EPA / NIEHS):
Inconclusive results are not listed. The source made the active and inactive calls. The calls were made as follows: active = hit-call score of the fitted dose curve at least 0.9, where 1 is the maximum; inconclusive = response in the unintended direction; inactive = score below 0.9.

The molecules below were run on ABC Transporter (ABCB1), ABCB1 (gene 5243) (assay: CLD_ABCB1_6hr: CellzDirect (CLD) Gene Expression Assay for ABC Transporter (ABCB1) at 6 hours (AID 2283659);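 also: hits raise ABCB1 transcript above the DMSO vehicle baseline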).
Procedure: CLD_6hr is a cell-based, multiplexed-readout assay that uses hepatocyte, a human liver primary cell, with measurements taken at 6 hours after chemical dosing in a 96-well plate.CLD_ABCB1_6hr is one of 16 assay component(s) measured or calculated from the CLD_6hr assay. It is designed to make measurements of mRNA induction, a form of inducible reporter, as detected with chemiluminescence signals by Quantitative Nuclease Protection Assay (qNPA) technology.Data from the assay component CLD_ABCB1_6hr was analyzed at the endpoint, CLD_ABCB1_6hr, in the positive analysis fitting direction relative to DMSO as the negative control and baseline of activity. Using a type of inducible reporter, gain-of-signal activity can be used to understand changes in the reporter gene as they relate to the gene ABCB1. Furthermore, this assay endpoint can be referred to as a primary readout. To generalize the intended target to other relatable targets, this assay endpoint is annotated to the transporter intended target family, where subfamily is ABC transporter.
Human hepatocyte cultures were treated daily for two consecutive days with fresh dosing solutions containing appropriate concentrations of the 320 ToxCast chemicals (chemical identities were blinded to CellzDirect and other ToxCast collaborators), vehicle control (0.2% DMSO), and positive control inducers as summarized in Table 1. Due to the large number of treatment groups and chemicals examined, the ToxCast chemicals were divided into two groups (spanning two independent cultures of hepatocytes from separate donor preparations (Hu778: ToxCast plates 1 and 2; Hu776: ToxCast plates 3 and 4). Each preparation of human hepatocyte cultures was treated with respective vehicle control, medium only control, set of six positive controls/reference chemicals for the five hepatic receptor pathways, and a subset of eight of the ToxCast chemicals (indoxacarb, pyrithiobac-sodium, norflurazon, cyhalofop-butyl, methomyl, thiram, acetochlor, and propiconazole). These replicate data, coupled with internal replicates designed within the blinded ToxCast chemical library, provided additional data to evaluate interindividual differences between hepatocyte preparations and their potential impact on chemical profiles.Cell morphology and integrity were evaluated using phase-contrast microscopy as an indicator of hepatocyte cell health (Tyson & Green, 1987). Cultures for each treatment group (i.e., media, vehicle [0.2% DMSO], positive control inducers [multiple concentrations], and the ToxCast chemicals [multiple concentrations]) were observed and cell morphology was assessed relative to vehicle control cultures at each harvest time point (0, 6, 24, or 48 h). […] Images were evaluated at the conclusion of the study to assess changes in cell integrity and account for the effects of chemical exposure on uncharacteristic changes in concentration-dependent gene expression profiles. The results from these determinations of apparent cytotoxicity were annotated (yes/no) alongside the corresponding qNPA data for reference.At the conclusion of each treatment period, hepatocyte cultures (96-well) were washed with 1 volume of HBSS, lysed by addition of 25 ul ArrayPlate lysis buffer (HTG, Tucson, AZ), and 70 ul/well of Denaturation Oil, denatured by incubation at 95C for 10 min, and frozen at approximately -70C until analysis by nuclease protection assay (qNPA) (Roberts et al., 2007). For qNPA analysis, cell lysates were thawed at 50C for approximately 30 min, qNPA probes were added, and samples were incubated at 95C for 10 min to begin the detection process by denaturing the target RNA, dissociating the duplexes and secondary structure hybridization. At the conclusion of the hybridization period, S1 nuclease reagent was added to each sample to digest all nonprotected nucleotides at 50C for 60-90 min. […]

**Q.** How did the outcome turn out when `CSc1nnc(C(C)(C)C)c(=O)n1N` was run?
**A.** inactive

**Q.** With `COc1ccc(C(=CC(=O)N2CCOCC2)c2ccc(Cl)cc2)cc1OC` as the molecule, how does the outcome read?
**A.** inactive

**Q.** With `CCCOCC(=Nc1ccc(Cl)cc1C(F)(F)F)n1ccnc1` as the molecule, how does the outcome read?
**A.** inactive

**Q.** Which outcome does the source give for `CNC(=O)ON=C(C)SC` here?
**A.** inactive

**Q.** How did the outcome turn out when `CCCCOC(=O)[C@@H](C)Oc1ccc(Oc2ccc(C#N)cc2F)cc1` was run?
**A.** inactive

**Q.** For `CN(C)[C@@H]1C(=O)C(C(N)=O)=C(O)[C@@]2(O)C(=O)C3=C(O)c4c(O)cccc4[C@@](C)(O)[C@H]3[C@H](O)[C@@H]12`, which outcome is on record?
**A.** inactive

**Q.** How did the outcome turn out when `N#CSCSC#N` was run?
**A.** inactive

**Q.** Which outcome does the source give for `C#CCC1=C(C)C(OC(=O)C2C(C=C(C)C)C2(C)C)CC1=O` (stereo not given) here?
**A.** inactive

**Q.** Which outcome does the source give for `COc1cccc(C(=O)NN(C(=O)c2cc(C)cc(C)c2)C(C)(C)C)c1C` here?
**A.** inactive

**Q.** Which outcome does the source give for `CN1COCN(Cc2cnc(Cl)s2)C1=N[N+](=O)[O-]` here?
**A.** inactive

**Q.** Which outcome does the source give for `COP(=O)(NC(C)=O)SC` (stereo not given) here?
**A.** inactive

**Q.** For `CNc1cnn(-c2cccc(C(F)(F)F)c2)c(=O)c1Cl`, which outcome is on record?
**A.** inactive

**Q.** `CCOP(=O)(OCC)Oc1cc(C)nc(C(C)C)n1` was tested. Which outcome did it give?
**A.** inactive

**Q.** `CCOC(=O)CC(SP(=O)(OC)OC)C(=O)OCC` (stereo not given) was tested. Which outcome did it give?
**A.** inactive

**Q.** How did the outcome turn out when `CC1=NNC(=O)N(/N=C/c2cccnc2)C1` was run?
**A.** inactive

**Q.** For `Cc1ccn2nc(S(=O)(=O)Nc3c(F)cccc3F)nc2n1`, which outcome is on record?
**A.** inactive

**Q.** For `CC(C1CC1)C(O)(Cn1cncn1)c1ccc(Cl)cc1` (stereo not given), which outcome is on record?
**A.** inactive

**Q.** For `CCCSP(=O)(OCC)Oc1ccc(Br)cc1Cl` (stereo not given), which outcome is on record?
**A.** inactive

**Q.** With `O=c1ccc(=O)[nH][nH]1` as the molecule, how does the outcome read?
**A.** inactive

**Q.** Which outcome does the source give for `CCOP(=S)(OCC)Oc1ccc([N+](=O)[O-])cc1` here?
**A.** inactive

**Q.** `CCc1cccc(C)c1N(C(=O)CCl)C(C)COC` (stereo not given) was tested. Which outcome did it give?
**A.** inactive

**Q.** With `CCCCSP(=O)(SCCCC)SCCCC` as the molecule, how does the outcome read?
**A.** inactive

**Q.** Which outcome does the source give for `CCOP(=S)(OCC)Oc1cc(C)nc(C(C)C)n1` here?
**A.** inactive

**Q.** Which outcome does the source give for `C[N+]1(C)CCCCC1` here?
**A.** inactive

**Q.** How did the outcome turn out when `CC(C)N(C(=O)SCC(Cl)=C(Cl)Cl)C(C)C` was run?
**A.** inactive

**Q.** With `CCOP(=S)(OCC)OC(Cl)C(Cl)(Cl)Cl` (stereo not given) as the molecule, how does the outcome read?
**A.** inactive

**Q.** Which outcome does the source give for `CCOP(=O)(SC(C)CC)N1CCSC1=O` (stereo not given) here?
**A.** inactive

**Q.** For `CCC(CC)Nc1c([N+](=O)[O-])cc(C)c(C)c1[N+](=O)[O-]`, which outcome is on record?
**A.** inactive

**Q.** For `CCc1cnc(C2=NC(C)(C(C)C)C(=O)N2)c(C(=O)O)c1` (stereo not given), which outcome is on record?
**A.** inactive

**Q.** How did the outcome turn out when `CCC(=NOC/C=C/Cl)C1=C(O)CC(C2CCOCC2)CC1=O` (stereo not given) was run?
**A.** inactive

**Q.** Which outcome does the source give for `CCCCOC(=O)c1ccccc1C(=O)O` here?
**A.** inactive

**Q.** For `CON=C(C(=O)OC)c1ccccc1CON=C(C)c1cccc(C(F)(F)F)c1`, which outcome is on record?
**A.** inactive

**Q.** Which outcome does the source give for `O=C(O)c1cc(Oc2ccc(C(F)(F)F)cc2Cl)ccc1[N+](=O)[O-]` here?
**A.** inactive

**Q.** How did the outcome turn out when `COP(=O)(OC)OC(Br)C(Cl)(Cl)Br` (stereo not given) was run?
**A.** inactive

**Q.** Which outcome does the source give for `CCOP(=S)(Oc1cnc(C(C)(C)C)nc1)OC(C)C` (stereo not given) here?
**A.** inactive

**Q.** `CNC(=O)ON=C(SC)C(=O)N(C)C` was tested. Which outcome did it give?
**A.** inactive

**Q.** Which outcome does the source give for `Nc1nc(N)nc(NC2CC2)n1` here?
**A.** inactive

**Q.** `CC(C)=CC1C(C(=O)OCN2C(=O)C3=C(CCCC3)C2=O)C1(C)C` (stereo not given) was tested. Which outcome did it give?
**A.** inactive

**Q.** `C#CC(C)(C)NC(=O)c1cc(Cl)cc(Cl)c1` was tested. Which outcome did it give?
**A.** inactive

**Q.** Which outcome does the source give for `CSc1nc(NC(C)C)nc(NC(C)C)n1` here?
**A.** inactive
